Shown are actives, neighbours in structure and some others; about 10% of the full set was active somewhere.
HP1b chromo inh – blocks HP1-beta chromodomain binding to methylated histone tails. AlphaScreen HP1-beta / biotin-H3K9me3 peptide binding. AID 540317. Potency, µM (doses to about 114 µM), without a hit: at the highest dose activity change, negative = inhibition, actives largely listed as inhibitors. P83916. 390,000 compounds, 0.56% hits; also: nearly all actives have a fitted effect of over 70% in size
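Compound inhibition of the preformed complex between 50 nM HP1-beta and 50 nM biotinylated H3K9me3 peptide was read by AlphaScreen. Buffer was PBS pH 7.4 with 0.01% Tween-20. Incubations ran 30 min at room temperature, with 10 ug/mL donor/acceptor beads.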
JMJD2A Tudor inh – inhibitors of human JMJD2A Tudor domain; O75164; AlphaScreen JMJD2A-Tudor / H3K4me3 peptide binding; Potency, µM (titrated, usually from 114 µM), inactives show top-dose activity change, negative = inhibition, actives largely listed as inhibitors; 390,000 compounds, 4.4% hits; AID 504339; also: % is scaled to controls: 0 for no effect and ±100 for the full control effect; nearly all actives have a fitted effect of over 50% in size
BAZ2B block – BAZ2B (human) inhibition | Q9UIF8 | AlphaScreen BAZ2B-H3K14Ac peptide displacement | Potency, µM (series often up to 114 µM), for the others: top-dose activity change, negative = inhibition, usual class: inhibitors | 360,000 compounds, 4.4% hits | AID 504333; also: % is scaled to controls: 0 for no effect and ±100 for the full control effect; nearly all actives have a fitted effect of over 60% in size
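BAZ2B (50 nM) with biotin-H3(5-23)K14Ac peptide (50 nM) in PBS pH 7.4, 0.01% Tween-20, preformed 30 min, then compound 30 min at room temperature; top concentration 110uM. AlphaScreen streptavidin donor/nickel chelate acceptor beads (10 ug/mL final), 20 min dark, signal read.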
G9a block – inhibitors of human histone lysine methyltransferase G9a; G9a H3K9 monomethylation, AlphaScreen, 2 h; Potency, µM (doses to about 102 µM), for the others: at the highest dose activity, negative = inhibition, hits mostly inhibitors; Q96KQ7; AID 504332; 350,000 compounds, 8.8% hits; also: % is scaled to controls: 0 for no effect and ±100 for the full control effect; nearly all actives have a fitted effect of over 75% in size
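Step 1: enzyme (final 20 nM) with compound, 15 min RT. Step 2: substrate peptide 500 nM and SAM 20 uM, 2 h RT. Step 3: anti-H3K9me1 antibody and AlphaScreen beads, 10 min, then plate read.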
GLS inh – inhibitors of human glutaminase (GLS); Potency, µM (highest dose often 45.5 µM), for inactives: at the highest dose activity change, negative = inhibition, most hits filed as inhibitors; O94925; 410,000 compounds, 0.21% hits; AID 624170; GLS enzymatic activity, qHTS titration; also: % is scaled to controls: 0 for no effect and ±100 for the full control effect
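Assay buffer: 45 mM KH2PO4 pH 8.2, 0.02% Tween-20. hKGA acts on L-glutamine (1 mM solution added); product glutamate is reported by an oxidase/peroxidase Amplex Red coupling, with fluorescence taken at baseline and 30 min.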
* hit, by the source's call; ? = inconclusive; . = no result given; [ ] = dose if it differs, or a comment. Calls follow the shape of the dose curve; as a rule, active = well fitted curve in the direction sought with a large enough effect; inconclusive = small, poorly fitted or top-dose-only effect, or another doubt; inactive = no such curve, though single readings can be large; an effect the other way counts as inactive or inconclusive. Potency is read from the fitted curve at half-maximal effect.

SMILES	HP1b chromo inh	JMJD2A Tudor inh	BAZ2B block	G9a block	GLS inh
CCOc1cccc(=O)c2c(C)n(C)c(C)c12	-25%	?	56µM*	-13%[59 µM]	-9%
O=S(=O)(O)c1ccc(N=NNc2ccc(Br)cc2)cc1	8%	-20%	-20%	25µM*	68%
CCCCCCn1c(=O)[nH]c2nc3cc(N)c(C)cc3nc2c1=O	5%	-21%	3%	3.5µM*	-1%
CCCN(CCC)C(=O)c1c[nH]c2ccc(S(=O)(=O)N(C)c3ccc(Cl)cc3)cc2c1=O	56%	-13%	0%	-4%[59 µM]	-2%
CC(C(=O)Nc1ccc2c(c1)OCO2)N1CCN(C)CC1 (centres undefined)	22µM*	0.79µM*	45µM*	14µM*	5%
COc1n[nH]c(C(=O)Nc2nc3ccccc3s2)c1[N+](=O)[O-]	30%	-28%	56µM*	14µM*	34%
Cc1ccc(S(=O)(=O)N/N=C\c2cc3c(cc2Br)OCO3)cc1	31%	8%	-6%	-13%[59 µM]	2%
CNC1=C(N(C(C)=O)c2ccc(Br)cc2)C(=O)c2ccccc2C1=O	-10%	-23%	?	?	7%
CC(C)c1nc(SCC(=O)Nc2ccc(N(C)C)cc2)c2ccccc2n1	-12%	?	?	8.9µM*	20%
Cc1ccc(CNC(=O)c2sc3nc4c(c(C(F)(F)F)c3c2N)CCC4)cc1	61%	16%	10%	-1%	6%
O=C(CSc1ccc(-c2ccccn2)nn1)c1ccccc1	37%	7.1µM*	3.5µM*	?	-8%
CN(C)N=C1c2cc(S(=O)(=O)N3CCOCC3)ccc2-c2ccc(S(=O)(=O)N3CCOCC3)cc21	-22%	?	-34%	20µM*	-9%
CC(C)CN(C(=O)COC(=O)CNC(=O)c1ccccc1F)c1c(N)n(Cc2ccccc2)c(=O)[nH]c1=O	72%	-3%	.	.	-1%
O=C(CCCc1ccccc1)Nc1ccnn1C1CCN(Cc2ccccn2)CC1	24%	-10%	?	79µM*	-9%
O=C(COC(=O)CCCOc1ccc(Cl)cc1Cl)NCc1ccccc1	84%	23%	13%	32%	3%
Clc1ccccc1CN1CCc2nc(N3CCN(c4ncccn4)CC3)ncc2C1	?	35µM*	50µM*	?	6%
O=C(CCS(=O)(=O)c1ccc(F)cc1)Nc1ccc(N2CCN(Cc3ccccc3)CC2)cc1	2%	-21%	-7%	?	44%
COc1ccc2c(CC(=O)OCC(=O)Nc3ccc(S(N)(=O)=O)cc3)coc2c1	6%	-32%	-10%	11%[12.7 µM]	6%
COc1ccc(C(=O)N/N=C/c2cccnc2)cc1	48%	11%	-1%	1%	-9%
COc1ccc(NC(=O)c2cccs2)cc1	36%	-3%	-2%	-10%[59 µM]	4%
CCOC(=O)c1c(NC(=O)C(C)Sc2cn(CCNC(=O)c3ccccc3OC)c3ccccc23)sc2c1CCC2 (centres undefined)	3%	-31%	8.9µM*	?	7%
COc1cccc(C2Nc3cc(Cl)c(S(N)(=O)=O)cc3S(=O)(=O)N2)c1 (centres undefined)	-16%	50µM*	1%	1%[59 µM]	8%
COc1cc(CN2CCC(C(=O)NC3CCCC3)CC2)cc(Br)c1O	-50%	3.2µM*	50µM*	10µM*	16%
Cc1ccc(-n2c(CC#N)n[nH]c2=S)c(C)c1	39%	20µM*	-18%	22µM*	-1%
COc1ccccc1CCNC(=O)C(C)Sc1nc(-c2ccccc2)cc(C(F)(F)F)n1 (centres undefined)	36%	-12%	-2%	7%[59 µM]	1%
SMILES	HP1b chromo inh	JMJD2A Tudor inh	BAZ2B block	G9a block	GLS inh
COc1ccc(CNC(=O)c2ccc3c(c2)NC(=O)C(C)S3)cc1 (centres undefined)	-15%	-25%	-21%	10µM*	-3%
N#CN1CCC(NC(=O)c2cccc(C(F)(F)F)c2)CC1	.	-8%	.	.	.
COc1ccc(NC(=O)CN2C(=O)/C(=C3\SC(=S)N(CCC(=O)O)C3=O)c3ccccc32)cc1	0%	?	-33%	5%	-18%
COC(=O)N(C)c1nc2ccccc2s1	49%	8%	.	1%[59 µM]	-2%
O=C1CN(CN2CCCCC2)C(=O)CN1CN1CCCCC1	.	.	.	.	-15%
COCCn1c(SCC(=O)NC(=O)NC(C)(C)C)nc2ccccc21	27%	-11%	2%	-33%[59 µM]	-2%
COc1cc2c3c(n(C)c(=O)c2cc1OC)-c1cc2c(cc1C3=O)OCO2	19%	-6%	.	.	-12%
COc1ccc(-c2nnc(SCCOc3ccccc3C)o2)cc1OC	49%	-4%	0%	-35%[59 µM]	0%
CCOc1ccc(C2C(C(N)=O)=C(C)Nc3nc(-c4ccc(OC)cc4)nn32)cc1 (centres undefined)	21%	-6%	9%	7%[59 µM]	2%
O=C(NC1CCCCCC1)c1cc(-c2ccccn2)nc2ccccc12	19%	-12%	-13%	-12%	8%
Cc1cccnc1Nc1nc(-c2ccccc2)cs1	8%	-15%	-21%	40µM*	1%
CCOc1ccc(C2C(C(=O)c3ccc(C)o3)=C(O)C(=O)N2c2nc(C)c(C(=O)OC)s2)cc1 (centres undefined)	14%	?	-19%	10µM*	14%
CCCc1cc(-c2[nH]ncc2-c2ccc3c(c2)OCCCO3)c(O)cc1O	-20%	40µM*	?	-19%[12.7 µM]	-6%
CC(C)N1C(=O)CC2(CC[N+](C)(CCOC(=O)C(c3ccccc3)c3ccccc3)CC2)C1=O (centres undefined)	26%	-7%	45µM*	?	2%
Cc1ccc(S(=O)(=O)N2CCN(Cc3cccc(F)c3)CC2)cc1	?	3.2µM*	.	.	-8%
COc1ccc(CN2CCN(S(=O)(=O)c3ccc(F)cc3)CC2)c(OC)c1OC	-49%	1.4µM*	?	28µM*	-4%
COc1ccc(OC)c(NC2c3ncccc3C(=O)N2Cc2ccco2)c1 (centres undefined)	3%	-34%	?	50µM*	27%
Cc1[nH]c2ccc(C(=O)OC(C)C(=O)N(C)c3ccccc3)cc2c1C (centres undefined)	?	?	50µM*	1%[0.501 µM]	3%
Cc1ccccc1Nc1nc(N)c(C(=O)c2ccccc2Cl)s1	-25%	56µM*	32µM*	-49%[59 µM]	-6%
COc1ccc(CCNC(=O)CSc2nnc(CNC(=O)c3cc(OC)c(OC)c(OC)c3)o2)cc1OC	23%	-11%	-7%	7%[0.501 µM]	9%
CCn1c(COc2ccc(Cl)cc2)nnc1SCc1ccc(C#N)cc1	62%	-24%[11.4 µM]	-1%	40µM*	-8%
CC(=O)Nc1ccc(S(=O)(=O)N2CCN(CC3CC4C=CC3C4)CC2)cc1 (centres undefined)	?	6.3µM*	35µM*	28µM*	-13%
COc1cccc(CN(c2ccc3c(c2)CCC3)S(=O)(=O)c2ccc(-n3cnnn3)c(OC)c2)c1	9%	-6%	7%	4%[59 µM]	-4%
CCOc1ccc(C(=S)N2CCN(C)CC2)cc1	-2%	-4%	-19%	40µM*	14%
